Assay [1] can be described thus: viability loss in pontine glioma line – cell-based, SU-DIPG-XXV, MIPE5.0, CellTiter-Glo, qHTS, dose response (AID 1347065; cut-off not given, nearly all actives have AC50 up to about 26 µM;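 further: cells exposed to compound for 48 hours before ATP readout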). The settings on record: CellTiter-Glo ATP luminescence. In general terms: ATP-based viability assays read luminescence as a measure of living cells.
Assay [2] can be described thus: growth inhibition, single agents and combos, CRL2098, cell-based, BGB or cisplatin IC20 combos, synergistic combos for chromothripsis tumors (AID 1671454).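 Further: cells exposed for 96 h before readout; 0% = vehicle DMSO and 100% = killing by high DMSO.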 The settings on record: CRL2098 osteosarcoma cells, drug combinations, stronger effect = higher value.
Assay [3] in a line: growth inhibition, single agents and combos, HD-MB03, cell-based, BGB or cisplatin IC20 combos, synergistic combos for chromothripsis tumors (AID 1671455; in the data active means inhibition above about 83%;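 further: 0% = vehicle DMSO and 100% = high DMSO as cytotoxic control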). Particulars: HD-MB03 medulloblastoma cells, stronger effect = higher value.
A short description of assay [4]: growth inhibition, single agents and combos, UWB1.289, cell-based, BGB or cisplatin combos, synergistic combos for chromothripsis tumors (AID 1671456).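 Further: cells exposed to compound for four days; 0% = vehicle DMSO and 100% = killing by high DMSO.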 Particulars: UWB1.289 ovarian carcinoma cells, stronger effect = higher value.
Assay [5] can be described thus: growth inhibition, single agents and combos, LFS_MB_2R, cell-based, cisplatin combos, synergistic combos for chromothripsis tumors (AID 1671457).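 Further: cells exposed to compound for four days before readout.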 The settings on record: LFS_MB_2R medulloblastoma cells, stronger effect = higher value.
Assay [6] is described as follows: UWB1.289_BRCA1 ovarian cancer growth, cell-based, BGB or cisplatin combinations (AID 1671459). Particulars: UWB1.289 BRCA1 ovarian carcinoma, drug combinations, stronger effect = higher value.
Assay [7] is described as follows: drug combination toxicity in non-malignant astrocytes – cell-based, BGB or cisplatin IC20 combos, cytotoxicity control for chromothriptic childhood tumor combination screen (AID 1671460).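 Further: cells exposed to compounds for 96 hours before viability readout; 0% = vehicle and 100% = killing control.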 Particulars: Human astrocytes, viability inhibition, drug combinations, at 0.5 µM, stronger effect = higher value.
A short description of assay [8]: viability loss in pontine glioma line – cell-based, SU-DIPG-XIII, MIPE5.0, CellTiter-Glo, qHTS, dose response (AID 1347064; cut-off not given, nearly all actives have AC50 up to about 23 µM). Particulars: CellTiter-Glo ATP luminescence.
Assay [9] in a line: chitosan synthesis blockers in C. neoformans – flow cytometry, Cibacron Brilliant Red staining (AID 1347148; call rule not given here;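 further: compound exposure lasted three days at 37 degrees C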). Particulars: Cryptococcus neoformans chitosan, stronger effect = lower value; at 10 µM unless noted. A general note: In flow cytometry, cells or beads pass a laser one at a time.
Assay [10] addresses ATP-dependent translocase ABCB1 (Homo sapiens) (UniProt P08183). The assay is described as follows: P-glycoprotein substrate transport blockade – cell-based (AID 377; in the data active means fluorescence slope change above about 50%). The settings on record: MDR1-expressing cells, fluorescent substrate accumulation slope; stronger effect = higher value; concentration not given here.
Assay [11] deals with Neuropilin-2 / VEGF-C interaction (human). As to the kind of experiment: small molecules blocking Neuropilin-2/VEGF-C interaction – biochemical, microplate binding format, z-score (AID 743281; call rule not given here). The settings on record: microplate NRP2/VEGF-C binding assay; stronger effect = lower value.
Assay [12] can be described thus: viability loss in pontine glioma line – cell-based, SU-DIPG-XVII, MIPE5.0, CellTiter-Glo, qHTS, dose response (AID 1347060; cut-off not given, nearly all actives have AC50 up to about 26 µM). Particulars: CellTiter-Glo ATP luminescence.
Assay [13] in a line: JHH-DIPG-1 glioma cell viability, MIPE5.0 library, CellTiter-Glo luminescence, qHTS (AID 1347067; cut-off not given, nearly all actives have AC50 up to about 26 µM;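 further: cells exposed to compound for 48 hours before readout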). The settings on record: JHH-DIPG-1 glioma viability, CellTiter-Glo ATP luminescence.
Assay [14] can be described thus: compounds altering HSF1 focus formation in cells – imaging, Selleck Cancer Library (AID 1347162; in the data active means plate-normalised HSF1 focus index below about 0.46). The settings on record: human cells, HSF1 nuclear foci imaging, at 10 µM; SSMD: measured here: HSF1 foci SSMD mean; cell count: measured here: cell number; plate-normalised HSF1 focus index: stronger effect = lower value.
[15] abbreviates: measured here: combination with BGB at IC20, at 0.5 µM.
Setting [16] is: measured here: combination with cisplatin at IC20, at 0.5 µM.
[17] abbreviates: measured here: combo with BGB at IC20, at 0.5 µM.
Setting [18] is: measured here: combo with cisplatin at IC20, at 0.5 µM.
The mark [19] stands for this setting: measured here: inhibition with BGB combination, at 0.05 µM.
[20] abbreviates: measured here: inhibition with cisplatin combination, at 0.05 µM.
Where [21] appears, read: measured here: combination with cisplatin, at 0.5 µM.
[22] abbreviates: measured here: combination with cisplatin, at 5 µM.
[23] abbreviates: BGB combination, concentration series, at 5 µM.
The mark [24] stands for this setting: cisplatin combination, concentration series, at 5 µM.
Setting [25] is: measured here: combo with BGB IC20.
Where [26] appears, read: measured here: combo with cisplatin IC20.

“And” between values parts separate entries of the source, which are not always exact repeats. Equal values may be shown once. Records with an inconclusive call do not appear. The source made the active and inactive calls. Unless noted, no stated cut-off is given here; in the data, active means inhibition above about 80%; inactive means the rest.

Sequence of ATP-dependent translocase ABCB1 (Homo sapiens) (P08183 whole entry, looked up): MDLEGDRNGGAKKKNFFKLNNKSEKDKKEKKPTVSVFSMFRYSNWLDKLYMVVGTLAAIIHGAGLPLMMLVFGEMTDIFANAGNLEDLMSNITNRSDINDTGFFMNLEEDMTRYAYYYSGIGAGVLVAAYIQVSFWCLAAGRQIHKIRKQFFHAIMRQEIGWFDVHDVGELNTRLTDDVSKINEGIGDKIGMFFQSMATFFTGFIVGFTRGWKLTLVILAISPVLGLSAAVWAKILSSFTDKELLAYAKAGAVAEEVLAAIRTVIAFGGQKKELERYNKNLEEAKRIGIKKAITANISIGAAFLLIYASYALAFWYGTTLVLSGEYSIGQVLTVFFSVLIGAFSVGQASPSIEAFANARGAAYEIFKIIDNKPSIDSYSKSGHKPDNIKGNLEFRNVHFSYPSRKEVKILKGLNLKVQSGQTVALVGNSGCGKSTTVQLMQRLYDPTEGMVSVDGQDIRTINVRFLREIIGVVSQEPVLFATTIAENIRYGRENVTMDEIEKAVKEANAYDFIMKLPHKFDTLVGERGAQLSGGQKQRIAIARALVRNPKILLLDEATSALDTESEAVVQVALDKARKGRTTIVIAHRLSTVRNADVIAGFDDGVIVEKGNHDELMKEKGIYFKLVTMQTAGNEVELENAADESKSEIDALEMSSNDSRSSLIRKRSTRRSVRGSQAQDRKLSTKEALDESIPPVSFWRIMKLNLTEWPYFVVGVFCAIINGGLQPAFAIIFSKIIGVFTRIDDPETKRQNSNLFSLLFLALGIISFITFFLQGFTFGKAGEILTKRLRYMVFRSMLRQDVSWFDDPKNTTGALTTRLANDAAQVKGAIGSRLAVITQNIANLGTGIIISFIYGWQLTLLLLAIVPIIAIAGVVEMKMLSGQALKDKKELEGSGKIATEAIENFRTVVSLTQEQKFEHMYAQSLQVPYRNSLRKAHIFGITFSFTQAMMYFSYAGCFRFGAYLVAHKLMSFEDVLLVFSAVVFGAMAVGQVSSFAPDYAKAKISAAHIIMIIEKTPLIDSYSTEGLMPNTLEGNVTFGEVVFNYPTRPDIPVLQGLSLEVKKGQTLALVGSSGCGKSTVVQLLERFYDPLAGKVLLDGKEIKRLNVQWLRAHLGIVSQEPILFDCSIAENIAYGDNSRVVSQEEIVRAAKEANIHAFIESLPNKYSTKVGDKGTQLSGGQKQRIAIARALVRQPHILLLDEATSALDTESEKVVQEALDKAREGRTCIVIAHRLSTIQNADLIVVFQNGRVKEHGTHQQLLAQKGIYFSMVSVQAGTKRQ

For `Cc1c(-c2ccc(O)cc2)n(Cc2ccc(OCCN3CCCCCC3)cc2)c2ccc(O)cc12`, the half-maximal activity concentration (AC50) in [1] is 20.9 µM (active).

Turning to `Cc1ccc2nc(N)[nH]c(=O)c2c1Sc1ccncc1`, the inhibition in [2] (at 0.5 µM) is -63.7% (inactive); in assay [2] (setting [15]), -72.3%; in assay [2] (setting [16]), -84.4%; in assay [3] (at 0.5 µM), -15.4% (inactive); in assay [3] (setting [17]) it was -11.9%; in assay [3] (setting [18]) it was -25.1%. In addition, the inhibition in assay [4] (at 0.5 µM) is -17.5% (inactive); in assay [4] (setting [19]), 4.97%; in assay [4] (setting [20]), -23%; in assay [5] (at 0.5 µM), -12.4% (inactive); in [5] (setting [21]), -25.9%; in assay [5] (setting [22]), -11.5%. Also, the inhibition is -8.1% in [6] (setting [23]); -23.6% (inactive) in assay [6] (at 0.5 µM); -9.76% in assay [6] (setting [24]); -6.91% (inactive) in assay [7]; -8.77% in [7] (setting [25]); -12.3% in assay [7] (setting [26]).

Regarding `CN1C[C@@H]2C[C@H]1CN2c1cc2c(cc1F)c(=O)c(C(=O)O)cn2C1CC1`, the inhibition was -70.8% (inactive) in assay [2] (at 0.5 µM); -121% in [2] (setting [15]); -50% in assay [2] (setting [16]); -14.8% (inactive) in assay [3] (at 0.5 µM); -11.6% in [3] (setting [17]); -20.6% in assay [3] (setting [18]). Besides, the inhibition was -14.3% (inactive) in assay [4] (at 0.5 µM); -14.8% in assay [4] (setting [19]); -20.1% in [4] (setting [20]); -7.92% (inactive) in assay [5] (at 0.5 µM); -3.36% in assay [5] (setting [21]); -96.9% in assay [5] (setting [22]). Moreover, the inhibition was -23.3% in assay [6] (setting [23]); -16% (inactive) in assay [6] (at 0.5 µM); 2.38% in assay [6] (setting [24]); -25.7% (inactive) in assay [7]; -14.8% in [7] (setting [25]); -51.5% in assay [7] (setting [26]).

As for `CCCCCCCCCCCCCCCCCCOP(=O)([O-])OC1CC[N+](C)(C)CC1`, the outcome in [8] was inactive.

As to `Cc1cccc(Nc2cc(Cl)nc(SCC(=O)O)n2)c1C`, the fold fluorescence in assay [9] is 4.05 (inactive).

As for `CCn1cc(C(=O)O)c(=O)c2ccc(C)nc21`, the fluorescence slope change in assay [10] was 59.8% (active). The inhibition in [2] (at 0.5 µM) is -8.42% (inactive) and -27% (inactive); in assay [2] (setting [15]) it was -13.8% and -3.06%; in assay [2] (setting [16]) it was 2.7% and -23.8%; in [3] (at 0.5 µM) it was -1.5% (inactive) and -3.12% (inactive); in assay [3] (setting [17]) it was -0.571% and -10.6%; in [3] (setting [18]) it was -1.78% and 8.77%. The inhibition is 13.8% (inactive) and -1.94% (inactive) in [4] (at 0.5 µM); -3.65% and -15.7% in assay [4] (setting [19]); 2.92% and -1.74% in assay [4] (setting [20]); 5.5% (inactive) and -20.2% (inactive) in assay [5] (at 0.5 µM); 1.69% and -14.8% in [5] (setting [21]); 8.3% and -22.4% in [5] (setting [22]). Moreover, the inhibition was 11.3% and 18.4% in assay [6] (setting [23]); 11% (inactive) and -9.48% (inactive) in assay [6] (at 0.5 µM); 7.14% and -4.85% in assay [6] (setting [24]); 1.03% (inactive) and 6.47% (inactive) in assay [7]; -4.36% and 3.89% in assay [7] (setting [25]); 17.2% and 0.487% in assay [7] (setting [26]).

For the compound `COC(=O)C1=C(C)NC(C)=C(C(=O)OC)C1c1ccccc1[N+](=O)[O-]`, in [11], the z-score is -0.452 (inactive). Further, the fold fluorescence in [9] was 3.72 [at 144.4 µM] (inactive).

For the compound `COc1c2occc2cc2ccc(=O)oc12`, the fluorescence slope change in assay [10] is 78.2% (active). For the same compound, the outcome in [12], in [8] and in assay [13] was inactive.

In the case of `CC(C(=O)O)c1cccc(C(=O)c2ccccc2)c1` (stereo not drawn), the fluorescence slope change in [10] is 70.4% (active). In addition, the outcome in assay [12], in assay [8], in [1] and in assay [13] was inactive.

Regarding `CC(C)OC(=O)C(C)(C)Oc1ccc(C(=O)c2ccc(Cl)cc2)cc1`, the result in assay [8] and in assay [13] was inactive.

Turning to `CN(C)C(=O)C(CCN1CCC(O)(c2ccc(Cl)cc2)CC1)(c1ccccc1)c1ccccc1`, the result in [8] and in assay [13] was inactive. In addition, the fold fluorescence in [9] is 10.1 [at 104.8 µM] (inactive).

On to `N=c1nc(N2CCCCC2)cc(N)n1O`, for which, in assay [9], the fold fluorescence is 4.24 [at 238.9 µM] (inactive).

With `O=C1CN(/N=C/c2ccc([N+](=O)[O-])o2)C(=O)N1`, in assay [10], the fluorescence slope change was 98.9% (active).

`NC(=O)c1cccnc1`: the z-score in [11] was 1.84 (inactive). Moreover, the outcome in [12], in assay [8], in assay [1] and in [13] was inactive.

Consider `Cc1ccc(-n2nc(C(C)(C)C)cc2NC(=O)Nc2ccc(OCCN3CCOCC3)c3ccccc23)cc1`, for which the call in assay [12], in assay [8], in assay [1] and in assay [13] was inactive. This compound also came in with an SSMD in assay [14] of 3.54. For the same compound, the cell count in assay [14] turned out to be 7570. Moreover, the plate-normalised HSF1 focus index in assay [14] was 1.13 (inactive).

A word on the AC50: it is the concentration at which the activity in the assay is half-maximal. The inhibition is the change of the read-out against control, counted positive when it falls.

These data come from PubChem BioAssay.
